Screening data: PubChem BioAssay, National Center for Advancing Translational Sciences (NCATS)
FMDV antiviral – antivirals against foot and mouth disease virus | FMDV antiviral cell-based qHTS | Potency, µM (highest dose often 57.9 µM), inactives show top-dose activity change, negative = inhibition, most hits filed as inhibitors | actives 1.2% (n = 410,000); calls by dose curve; tested in HEK293T cells; note: read-out not given here; potency is the fitted concentration of half-maximal effect; nearly all actives have a fitted effect of over 45% in size
Vaccinia Venus – inhibitors of vaccinia virus (Venus reporter) | Vaccinia virus Venus reporter expression, fluorescence | Potency, µM (doses to about 36.5 µM), for the others: top-dose activity change, negative = inhibition, most hits filed as inhibitors | actives 0.46% (n = 330,000) | AID 720580; calls by dose curve; tested in A549 cells; note: potency is the fitted concentration of half-maximal effect; nearly all actives have a fitted effect of over 30% in size
HCMV antiviral – inhibitors of human cytomegalovirus | HFF cells, HCMV-luciferase reporter, 72 h; stronger effect = lower value | activity change, negative = inhibition, % at 57.5 µM | actives 4.5% (n = 410,000) | AID 1259415; in the data active = activity change below about -60%; inconclusive = no clear call, values can overlap the other calls; inactive = above about -39%
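Two-dose cell screen: HFF monolayers treated with compounds and infected with luciferase-expressing HCMV at 1 PFU/cell, 72 h at 37C, then lysed for luciferase measurement.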
Lassa entry inh – Lassa virus entry inhibition; Lassa virus pseudotype entry inhibition, cell reporter; actives 1.2% (n = 300,000); Potency, µM (titrated, usually from 37.9 µM), without a hit: at the highest dose activity change, negative = inhibition, most hits filed as inhibitors; calls by dose curve; tested in HEK293 cells; note: potency is the fitted concentration of half-maximal effect; nearly all actives have a fitted effect of over 50% in size
Marburg entry inh – inhibitors of Marburg virus binding or cell entry; Potency, µM (doses to about 37.8 µM), inactives show at the highest dose activity change, negative = inhibition, usual class: inhibitors; AID 540276; actives 1.8% (n = 300,000); Marburg virus pseudotyped entry inhibition, cell reporter; calls by dose curve; tested in HEK293 cells; note: potency is the fitted concentration of half-maximal effect
Vaccinia mCherry – vaccinia inhibition (mCherry reporter); Vaccinia virus mCherry reporter infection, fluorescence; Potency, µM (series often up to 36.5 µM), without a hit: top-dose activity change, negative = inhibition, most hits filed as inhibitors; actives 0.63% (n = 310,000); AID 720579; calls by dose curve; tested in A549 cells; note: potency is the fitted concentration of half-maximal effect; nearly all actives have a fitted effect of over 35% in size
The depositor's hits bear a star; i = inactive; ? = inconclusive; . = not tested or not shown; + = active, no number; [ ] = dose if it differs, or a comment. The list is not random: actives were taken first. Their share in the collection is about 6.5%. % is set by controls: 0 for no effect and ±100 for the full control effect.

SMILES	FMDV antiviral	Vaccinia Venus	HCMV antiviral	Lassa entry inh	Marburg entry inh	Vaccinia mCherry
N#Cc1ccccc1S(=O)(=O)N1CCN(C(=O)CN(Cc2ccco2)Cc2cccs2)CC1	-12.0%	-15.7%	-6.4	.	.	?
Cc1cc(C)nc(Sc2ncnc3sc4c(c23)CCC4)n1	-18.8%	.	-70.8*	8.7%	3.4%	.
CC(C)N(Cc1ccccc1)C(=O)C1CCCN(c2ncnc3c2nc2n3CCCCC2)C1 (centres undefined)	?	.	-60.4*	.	.	.
COc1ccc(/C=C/C(=O)c2ccccc2O)cc1CN1CCOCC1	?	3.5%	.	?	11.2µM*	.
CN(C)c1nc(OCCNC(=O)COc2ccc(Cl)cc2Cl)nc(N(C)C)n1	?	.	9.8	4.7%	-0.6%	.
COc1ccc(/C=N/NC(N)=S)cc1	4.5%	5.62µM*	12.7	1.2%	8.7%[46.1 µM]	6.31µM*
CCN1/C(=C/C=C/C=C/C=C/c2sc3ccccc3[n+]2CC)Sc2ccccc21	10µM*	.	-95.6*	.	.	.
CCc1ccc(/C=C/c2c[nH]c3ccccc23)[n+](CC)c1	?	-15.9%	-97.1*	12.6µM*	?	-21.7%
O=C(c1cnn2c(C(F)(F)F)cc(-c3ccc(F)cc3)nc12)N1CCc2ccccc2C1	-8.1%	-6.8%	-71.7*	?	?	i
COc1ccc(C(=O)c2sc(Nc3ccccc3F)nc2N)cc1	29.1%	.	100.3	.	.	.
O=C(CCS(=O)(=O)c1nc(-c2cccs2)cc(C(F)(F)F)n1)Nc1ccc(F)c(Cl)c1	35.5µM*	-16.2%[7.34 µM]	-99.0*	?	26.8%[46.1 µM]	-23.1%[7.34 µM]
O=C(CN1CCN(Cc2ccccc2)CC1)N/N=C/c1ccc(Br)s1	-13.7%	-13.4%	-107.4*	?	?	-19.3%
COc1ccc(C2=NCC(C)n3c2c2ccccc2[n+]3[O-])cc1 (centres undefined)	.	.	14.2	.	.	.
COc1ccc2[nH]cc(CCNc3ncncc3-c3ccccc3OC)c2c1	-7.0%	.	.	.	.	.
COc1ccc(NC(=O)c2cc(-c3ccccc3)nc3c2cnn3C(C)C)cc1	39.8µM*	.	-33.6	.	.	.
CC(=O)c1cccc(NC(=O)Cn2c(-c3cncs3)nc3ccccc32)c1	-12.6%	-7.0%	8.4	0.8%[46.1 µM]	.	-3.0%
Cc1c(Cl)cccc1-n1c(SCC(=O)NCc2ccccc2Cl)nnc1-c1ccncc1	-24.6%	.	-101.9*	15.5%	-17.4%	.
C(=N\Nc1nc(-c2ccccc2)cs1)/c1ccco1	-19.9%	-11.1%	119.2	?	?	-25.2%
CN(CC(=O)Nc1ccc(Cl)c(C(F)(F)F)c1)C(=O)Cc1ccsc1	?	?	-10.3	?	?	-16.9%
CC(C)(C)C(=O)Nc1nnc2n1CCS2	-10.9%	15.6%	-1.2	17.4%[46.1 µM]	.	19.9%
Clc1cccc(Cl)c1C[n+]1ccc2ccccc2c1	-23.4%	.	-94.0*	.	.	.
Cc1ccc(Cl)cc1N1CCN(C(=O)c2noc(C(C)C)c2[N+](=O)[O-])CC1	-27.7%	.	-92.5*	.	.	.
COC(=O)Cn1cc(C(=O)OC)cc(Br)c1=O	-5.5%	-6.9%	-6.0	6.4%	7.7%	.
Cc1cc(O)cc(O)c1-c1onc(C(F)(F)F)c1-c1cscn1	?	?	-71.4*	-26.3%	?	.
COc1ccc(OC)c2sc(NC(=O)c3ccc(Cl)s3)nc12	0.0%	?	-8.1	.	.	-15.9%
SMILES	FMDV antiviral	Vaccinia Venus	HCMV antiviral	Lassa entry inh	Marburg entry inh	Vaccinia mCherry
Cc1ccc(-c2onc(C)c2C)cc1S(=O)(=O)N1CCOc2ccccc21	0.0%	.	+	.	.	.
Cc1nc2ccc(C(=O)N3CCN(c4ccccn4)CC3)cc2s1	-6.7%	2.5%	-93.4*	9.1%	?	6.7%
COc1ccc(-c2cn(-c3ccc(C)cc3)c(S(=O)(=O)CC(=O)Nc3ccccc3)n2)cc1	72.6%	-22.7%	11.6	?	3.4%[46.1 µM]	-24.4%
NC1=NC[C@H](Cc2ccc(O)cc2)N1CCCCC1CCCCC1	?	?	-90.5*	.	.	8.91µM*
O=C(O)c1ccccc1C(=O)N1CCN(c2cccc(Cl)c2)CC1	4.0%	-10.0%	-8.1	15.4%	-1.3%	-4.4%
CCc1ccc(N2CN=c3s/c(=C\c4ccccc4)c(=O)n3C2)cc1	2.9%	-10.6%	1.2	14.6%	0.4%	-10.8%
CCOc1cc(Br)cc(/C=N/NC(=O)c2cccnc2)c1O	?	?	19.9	?	?	7.08µM*
CCC(C)NCCOCCOc1ccc(Cl)c2ccccc12 (centres undefined)	0.0%	28.2µM*	-11.4	?	?	?
C=CCNc1nc(S(=O)Cc2ccc(C)cc2)nc2c1CCCC2 (centres undefined)	-23.3%	.	-98.3*	.	.	.
CC(C)c1onc(C(=O)N2CCN(c3ccccc3)CC2)c1[N+](=O)[O-]	?	.	-2.3	.	.	.
Cc1ccc2cc(C=C(C#N)C#N)c(Cl)nc2c1	31.6µM*	23.6%	31.2	1.3%	-1.0%	-19.2%
CN(C)CCCNS(=O)(=O)c1ccc(N2CCC(c3ccc(Cl)cc3)=N2)cc1	.	.	-102.1*	.	.	.
COc1cccc(CNC(=O)[C@@H]2CCCN2C(=O)[C@H]2CCCCN2C(=O)c2ccc(Cl)cc2)c1	-9.4%	1.3%	-27.7	.	.	i
Cc1ccccc1-c1cccc(CN2CCc3nnc(C(NS(C)(=O)=O)C(C)C)n3CC2)c1 (centres undefined)	-3.1%	-5.2%	.	.	.	-5.4%
Clc1ccccc1-c1cc(NCc2cccnc2)ncn1	21.6%	-4.4%	.	.	.	-2.1%
CCC1(C2CCN(Cc3ccccn3)CC2)NC(=O)N(CC2COc3ccccc3O2)C1=O (centres undefined)	?	2.6%	.	.	.	-4.3%
O=C(CNC(c1ccccc1)c1ccccc1)Nc1cc([N+](=O)[O-])ccc1Cl	?	-14.1%	-20.3	?	?	-17.6%
Cc1ccc(C(C(=O)NC(C)(C)C)N(CC2CCCO2)C(=O)c2csnn2)cc1 (centres undefined)	-3.6%	-1.0%	-0.2	8.8%[46.1 µM]	-13.4%[46.1 µM]	i
CC1(C)CC(N2CCCC2)=CC(=[N+]2CCCCC2)C1	?	.	-92.5*	?	?	.
N=c1c2c(n(Cc3ccc(Br)cc3)c3c1CCC3)CCCC2	39.8µM*	.	-94.7*	?	?	.
CCCCC(=O)NC(c1ccc(OC)c(OC)c1)c1c(O)ccc2ccccc12 (centres undefined)	5.2%	?	18.7	?	-20.4%	?
